# S1P2 blocker: blocks the human S1P2 receptor; cell-based S1P2 antagonist assay, inhibition at 5 uM; inhibition, % at 5 µM; 97,000 tested, 0.21% active; AID 736; in the data active means inhibition above about 45%;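 further: CRE beta-lactamase reporter cells expressing human S1P2 stimulated with S1P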
# FAK inh: inhibitors of human focal adhesion kinase; AID 727; Q05397; biochemical FAK kinase activity assay; 97,000 tested, 0.84% active; inhibition, %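 (tested at 7 µM)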
# SDO1 yeast rescue: sdo1-depleted yeast growth rescue; S. cerevisiae sdo1-depleted JHY4D growth rescue, OD600 30 h; hits give high values; pdr5 snq2 efflux-pump mutant strain; z-score at 10 µM; 140,000 tested, 0.21% active; AID 817;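 active means z-score above 3 at both the 24 hr and the 30 hr optical density reads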
# GALR2 agonist: activates the human galanin receptor 2; O43603; GALR2-expressing cells, agonist activation read-out; activation, % (concentration not given with the values); 140,000 tested, 0.48% active; in the data active means activation above about 5%, passing the limit was not always enough
# Target sequence (O43603 whole entry, looked up): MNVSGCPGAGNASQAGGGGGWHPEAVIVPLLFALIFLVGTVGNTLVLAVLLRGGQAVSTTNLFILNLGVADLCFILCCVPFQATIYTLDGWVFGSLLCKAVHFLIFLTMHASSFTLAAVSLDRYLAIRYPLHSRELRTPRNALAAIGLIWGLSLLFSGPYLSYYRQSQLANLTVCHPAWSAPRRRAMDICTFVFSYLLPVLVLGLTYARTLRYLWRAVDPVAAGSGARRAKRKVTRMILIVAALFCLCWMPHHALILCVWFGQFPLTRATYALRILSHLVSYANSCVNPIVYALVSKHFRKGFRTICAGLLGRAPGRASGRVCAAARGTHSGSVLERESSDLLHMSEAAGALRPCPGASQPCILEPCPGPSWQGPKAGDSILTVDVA
# S1P2 agonist: S1P2 (human) receptor agonism; S1P2-expressing cell line, agonist reporter read-out; activation, % at 4.5 µM; 97,000 tested, 0.46% active; AID 729; in the data active means activation above about 16%
# GALR2 blocker: GALR2 (human) receptor antagonism; O43603; GALR2-expressing cells, antagonist mode; inhibition, % at 4 µM; 140,000 tested, 0.39% active; in the data active means inhibition above about 27%;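 further: cells stimulated with galanin 1-16 at roughly its EC80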
# FAK inh confirm: FAK (human) inhibition confirmed | shares compounds with FAK inh | FAK kinase biochemical inhibition assay | inhibition, % at 7 µM | 750 tested, 28% active | AID 794
# A number is an active result; – = inactive; · = no result shown. Rows were chosen to be rich in hits. Some 1.9% of all compounds tested hit in one or more screens of this group. Unless noted, no stated cut-off is given here; in the data, active means inhibition above about 19%; inactive means the rest.
SMILES,S1P2 blocker,FAK inh,SDO1 yeast rescue,GALR2 agonist,S1P2 agonist,GALR2 blocker,FAK inh confirm
CCOc1ccc(N=C2NC(=O)S/C2=C\c2ccc(Cl)cc2)cc1,–,33,–,–,–,–,51
Cc1cc2sc(C(=O)O)c(C)c2s1,–,–,–,–,–,–,·
Nc1c(C(=O)Nc2ccccc2)sc2nc(-c3ccco3)ccc12,–,26,–,–,–,–,–
c1cncc(-c2nc(NCc3ccco3)c3ccccc3n2)c1,–,19,–,–,–,–,–
COc1ccc(CNc2nc3nc(C)cc(C)n3n2)cc1,–,–,–,–,–,–,·
COCCNC(=O)CCCn1c(=O)c2ccccc2n(CC(=O)NCCC2=CCCCC2)c1=O,–,–,–,–,–,–,·
Cc1cc2cc(CN3C(=O)c4ccccc4C3=O)ccc2n1C,·,·,–,–,·,–,·
O=C(OCCN=C1NS(=O)(=O)c2ccccc21)c1cccnc1,–,51,–,–,–,–,28
Cc1nc2n(n1)C(c1ccccc1)C1=C(CC(c3ccco3)CC1=O)N2 (stereo not given),–,–,–,–,–,–,·
COC(=O)CSc1cc(C)nc2ccc(OC)cc12,–,19,–,–,–,–,–
COc1ccc(CN(C(=S)Nc2ccccc2)C2CC(=O)N(c3ccc(Cl)cc3)C2=O)cc1 (stereo not given),–,87,–,–,–,–,–
CCCCn1[nH]c(-c2ccccc2)cc1=O,·,·,–,–,·,–,·
Cc1c2cc(O)c(=O)cc-2oc2cc(O)c(O)cc12,–,–,–,–,–,–,·
Cc1oc(-c2ccccc2)cc1C(=O)Nc1cccc(C(=O)O)c1,–,–,–,–,–,–,·
CCNc1nc(NC(C)C)nc(OCC)n1,–,–,–,–,–,–,·
O=[N+]([O-])c1ccc(-c2nc(-c3cccs3)c(-c3cccs3)[nH]2)cc1,–,–,–,–,–,–,·
CC(C)C(NC(=O)/C=C/c1cccc([N+](=O)[O-])c1)C(C)C,·,·,–,–,·,–,·
O=C(Nc1ccccc1)c1ccc2nc(-c3ccco3)c(-c3ccco3)nc2c1,–,21,–,–,–,–,–
Cc1ccc(OCCCCn2ccnc2)c(Cl)c1,–,–,–,–,–,–,·
O=C(NCCCN1CCCCCC1)c1ccc(CS(=O)(=O)Cc2ccccc2F)o1,–,24.6,–,–,–,–,29.9
CCOC(=O)c1ccc(NC(=S)N2CCSC2c2ccc(OC)cc2)cc1 (stereo not given),·,·,–,–,·,–,·
CS(=O)(=O)N1CCN(c2ccccc2NC(=O)c2ccc(Br)o2)CC1,–,21,–,–,–,–,–
COc1ccc(-c2nc(-c3cccs3)c(-c3cccs3)[nH]2)cc1OC,–,22,–,–,–,–,23
Cc1ccccc1C(=O)O/N=C(\N)c1cccc([N+](=O)[O-])c1,–,–,–,–,–,–,·
O=C(CSc1nnnn1-c1ccc2c(c1)OCCO2)Nc1nc2c(s1)CCCC2,–,29.1,–,–,–,–,–
SMILES,S1P2 blocker,FAK inh,SDO1 yeast rescue,GALR2 agonist,S1P2 agonist,GALR2 blocker,FAK inh confirm
Cc1nc(NC(C)C)c2cnn(CCc3ccccc3)c2n1,–,–,–,–,–,–,·
CCc1cccc(NC(=O)Cn2c(=O)oc3cc(S(=O)(=O)N4CCOCC4)ccc32)c1,–,–,–,–,–,–,·
O=C(NNC(=O)c1cc2cc3ccccc3nc2s1)c1cccc(C(F)(F)F)c1,–,25,–,–,–,–,–
CCc1ccc2c(c1)CCCN2C(=O)c1ccccc1C(=O)O,–,23,–,–,–,–,–
COc1ccc(CCNC(=O)CN(C2CCCCC2)S(C)(=O)=O)cc1OC,–,20.4,–,–,–,–,–
CC1(c2ccc(OC(F)F)cc2)NC(=O)N(/N=C/c2c(O)ccc3ccccc23)C1=O (stereo not given),·,·,–,–,·,–,·
Cc1ccc(CNC(=O)[C@H](C)[C@H]2C[C@]2(C)[C@H](NC(=O)OCc2ccccc2)c2ccccc2)o1,·,·,–,–,·,–,·
Oc1ccc(N=Cc2ccc(-c3cccs3)s2)cc1,–,43,–,–,–,–,–
CCOC(=O)Cc1csc(NC(=O)Cc2cccs2)n1,–,19.4,–,–,–,–,–
CC(Sc1nc(NCc2ccccc2)nc(N(C)C)n1)C(=O)Nc1ccccc1 (stereo not given),–,22,–,–,–,–,–
c1ccc(-n2cnc3cc(NCc4cccs4)ccc32)cc1,–,22.8,–,–,–,–,–
O=C1c2ccccc2-c2onc3ccc(NCCCn4ccnc4)c1c23,–,35.7,–,–,–,–,27.2
O=S(=O)(Nc1nc(CN2CCOCC2)nc2sc3c(c12)CCCC3)c1cc(F)ccc1F,–,–,–,–,–,–,·
COC(=O)c1[nH]c2ccc(C)cc2c1NC(=O)CN1CCCc2ccccc21,–,19.6,–,–,–,–,22.1
O=C(Nc1ccc(-n2nncc2-c2ccco2)cc1)c1cc2ccccc2oc1=O,–,82,–,–,–,–,78
COc1cccc(C2=NOC(C(=O)Nc3cccnc3)C2)c1 (stereo not given),–,–,–,–,–,–,·
COc1ccc(/C=N/NC(=O)Nc2cccc3nsnc23)c(OC)c1,–,25.6,–,–,–,–,–
CN1C(=O)C2(OCC(COc3ccc(Cl)cc3)O2)c2ccccc21 (stereo not given),–,–,–,–,–,–,·
CC(C)[C@H](N)c1nnc(SC/C=C/c2ccccc2)o1,–,–,–,–,–,–,·
CCCCNC(=S)NNC(=O)C12CC3CC(CC(C3)C1)C2,–,–,–,–,–,–,·
Cc1ccc(NC(=O)c2ccc(OC(=O)CCN3C(=O)c4ccccc4C3=O)cc2)cc1,–,19.5,–,–,–,–,–
O=C1CC(c2ccco2)CC2=C1C=Nc1ccccc1N2 (stereo not given),–,21.8,–,–,–,–,–
O=C(N/N=C/C=C/c1ccccc1)c1cc2c(ccc3ccccc32)o1,–,42,–,–,–,–,–
O=C1CCCN1CCCNc1ncnc2c1[nH]c1ccc(Cl)cc12,–,29,–,–,17,–,–
Cc1ccc(CN2C(=O)CCC2C(=O)NCCN(CC(C)C)CC(C)C)cc1 (stereo not given),–,–,–,–,–,–,·
SMILES,S1P2 blocker,FAK inh,SDO1 yeast rescue,GALR2 agonist,S1P2 agonist,GALR2 blocker,FAK inh confirm
O=C1Nc2ccc(NS(=O)(=O)c3cccs3)c3cccc1c23,–,41.5,–,–,–,–,19.4
Cc1cc(C)n(-c2nc(Nc3ccccc3)nc(-n3nc(C)cc3C)n2)n1,–,25.7,–,–,–,–,–
CCOC(=O)c1cnn(-c2ncnc3sc4c(c23)CCC4)c1N,–,26,–,–,–,–,–
CCn1c2ccc(C)cc2c2nnc(NN)nc21,·,·,–,–,·,–,·
COc1ccc(/C=N/OCC(=O)Nn2c(C)nc3ccccc3c2=O)cc1,·,·,–,–,·,–,·
Cc1ccc(C(=O)c2c(C)oc3c2C(=O)C(=O)c2ccccc2-3)cc1,–,21,–,–,–,–,–
